From PubChem BioAssay (NCI) come the findings set out here.

About 83,000 compounds went through this panel and 20% of them were active in at least one assay; those are over-represented in the sample as a whole.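 Step 1: grow cells in 96-well plates. Step 2: add test compound at a single concentration. Step 3: incubate 48 h. Step 4: record percent growth.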 A number with no mark means an inactive call. Activity calls are given as the source filed them. Rule for the calls: active = growth percent below 10; inactive = the rest.

What all share (test): NCI-60 one-dose screen, 48 h (100 = growth as untreated, 0 = no growth, -100 = all killed)
Conditions in all cases: 10 µM unless noted

For assay [1], the system named is T-47D breast.
In assay [2] the test system is BT-549 breast.
The subject of assay [3] is MDA-MB-435 melanoma.
Assay [4] has as its system SW-620 colon.
In assay [5] the test system is MCF7 breast.
In assay [6] the test system is HCT-116 colon.
For assay [7], the system named is HCC-2998 colon.
The subject of assay [8] is KM12 colon.

As for `Cc1cc2c3ccc(C)[n+](C)c3ccc2n1C`, the growth in assay [1] is 74.5%; in assay [2] it was 16.8%; in assay [3], 52%; in assay [4], 15.1%; in assay [5], 57%; in assay [6] it was 29.4%. Also, the results for the growth in assay [7] and in assay [8] were 22.2% and 5.81% (active), respectively.
In the case of `CC(C)N(CCCC#N)C(C)C`, the growth is 94.2% in assay [1]; 112% in assay [2]; 103% in assay [3]; 99.2% in assay [4]; 83.7% in assay [5]; 98.8% in assay [6]. Further, the growth is 106% in assay [7] and 105% in assay [8].
For `O=C(O)c1ccc(OCc2ccccc2)cc1`, the growth in assay [1] was 83.7%; in assay [2] it was 104%; in assay [3] it was 108%; in assay [4] it was 107%; in assay [5], 96.5%; in assay [6], 93%. Further, the growth in assay [7] was 101%; in assay [8], 111%.
As for `CN1CCCN(C(c2ccccc2)c2ccc(Cl)cc2)CC1` (centres undefined), the growth in assay [1] is 87.1%; in assay [2], 94.5%; in assay [3], 89.6%; in assay [4], 85.9%; in assay [5], 80.6%; in assay [6], 96.9%. Further, the growth in assay [7] was 98.9%; in assay [8], 101%.
As for `O=CNCCc1ccccc1`, the growth was 101% in assay [1]; 96.5% in assay [2]; 102% in assay [3]; 113% in assay [4]; 95.3% in assay [5]; 102% in assay [6]. Besides, the growth is 122% in assay [7] and 131% in assay [8].
In the case of `O=C1C=Cc2ccccc2/C1=C/c1[nH]c(=O)[nH]c1O`, the growth in assay [1] is 39.6%; in assay [2], 20.6%; in assay [3], -6.05% (active); in assay [4] it was 22%; in assay [5] it was 12.9%; in assay [6], 17.2%. For the same molecule, the figures for the growth in assay [7] and in assay [8] were 54.1% and 40.2%, respectively.
`COc1ccc(Nc2cc(Cl)ccc2C(=O)O)cn1`: the growth in assay [1] was 110%; in assay [2], 122%; in assay [3] it was 122%; in assay [4], 103%; in assay [5], 98.4%; in assay [6] it was 102%. In addition, the growth is 110% in assay [7] and 99.2% in assay [8].
Regarding `CS(=O)CC(=N\O)/C(CS(C)=O)=N\O` (centres undefined), the growth was 108% in assay [1]; 106% in assay [2]; 106% in assay [3]; 101% in assay [4]; 90.7% in assay [5]; 102% in assay [6]. For the same molecule, the growth in assay [7] is 105%; in assay [8] it was 102%.
`CCc1ccccc1C(=O)N(CC)CC`: the growth is 92.8% in assay [1]; 102% in assay [2]; 104% in assay [3]; 105% in assay [4]; 91% in assay [5]; 92.9% in assay [6]. The growth in assay [7] was 104%; in assay [8], 103%.
Turning to `Cc1ccc(S(N)(=O)=O)cc1Cl`, the growth in assay [1] was 102%; in assay [2] it was 77.9%; in assay [3] it was 114%; in assay [4], 114%; in assay [5], 96.3%; in assay [6], 104%. Besides, the growth in assay [7] was 116%; in assay [8] it was 112%.
Turning to `CCOC(=O)C(COS(C)(=O)=O)(COS(C)(=O)=O)C(=O)OCC`, the growth in assay [1] was 103%; in assay [2], 106%; in assay [3], 104%; in assay [4] it was 110%; in assay [5], 98.7%; in assay [6] it was 104%. Besides, the values for the growth in assay [7] and in assay [8] were 106% and 107%, respectively.
Take `Cc1cc(=O)n(Nc2ccccc2)c(O)c1C#N`: the growth was 92% in assay [1]; 107% in assay [2]; 108% in assay [3]; 98.6% in assay [4]; 98.4% in assay [5]; 101% in assay [6]. Besides, the values for the growth in assay [7] and in assay [8] were 112% and 92.9%, respectively.
Take `O=C(O)c1ccccc1Cc1ccc2c(c1)CCCC2`: the growth in assay [1] is 113%; in assay [2], 106%; in assay [3], 115%; in assay [4], 99.5%; in assay [5], 91.7%; in assay [6], 104%. For the same molecule, the values for the growth in assay [7] and in assay [8] were 115% and 113%, respectively.
With `O=C(Nc1ccc([N+](=O)[O-])cc1)C(=O)Nc1ccc([N+](=O)[O-])cc1`, the growth in assay [1] is 88.7%; in assay [2], 100%; in assay [3] it was 106%; in assay [4] it was 96.5%; in assay [5], 90.6%; in assay [6], 97.3%. The growth in assay [7] was 103%; in assay [8], 99%.
Take `CCOc1ccncc1[N+](=O)[O-]`: the growth in assay [1] is 104%; in assay [2] it was 111%; in assay [3], 107%; in assay [4] it was 101%; in assay [5] it was 100%; in assay [6], 108%. Besides, the growth was 106% in assay [7] and 101% in assay [8].
On to `Nc1nc(Cl)cc(Cl)n1`, for which the growth was 82% in assay [1]; 102% in assay [2]; 111% in assay [3]; 109% in assay [4]; 90.3% in assay [5]; 90.1% in assay [6]. Besides, the growth in assay [7] is 114%; in assay [8], 106%.
Consider `CC(=O)c1cccc(NS(=O)(=O)c2ccc(C)cc2)c1`, for which the growth in assay [1] is 67.7%; in assay [2], 74.8%; in assay [3], -21.4% (active); in assay [4], 43.3%; in assay [5] it was 39.8%; in assay [6], 60.2%. Moreover, the results for the growth in assay [7] and in assay [8] were 65.4% and 34.2%, respectively.
`CCOC(=O)Nc1nccs1`: the growth was 94.8% in assay [1]; 101% in assay [2]; 111% in assay [3]; 110% in assay [4]; 101% in assay [5]; 104% in assay [6]. The growth was 118% in assay [7] and 107% in assay [8].
